Data from PubChem BioAssay.
Values without a mark were called inactive. Inconclusive results are not listed. Active and inactive are the calls of the source. Rule as the data show it, unless noted: active = fluorescence slope change above about 50%; inconclusive = mostly about 31% to 49%; inactive = weaker than that.

How the values were obtained:
[1] = test system: Hepatitis C virus NS3 helicase; assay: HCV NS3 helicase inhibitors, primary screen, biochemical, fluorescence polarization, LOPAC1280 library (AID 687035; in the data active = inhibition above about 37%); settings: Purified HCV NS3 helicase, Cy5-dT15 ssDNA binding fluorescence polarization; stronger effect = higher value; concentration not given here
[2] = Cy5 fluorescence quenching or enhancement artefacts, artefact control for HCV NS3 helicase inhibitor project, biochemical, LOPAC1280 (AID 687037; call rule not given here); settings: Cy5-DNA-NS3h complex fluorescence interference counterscreen
[3] = target: ATP-dependent translocase ABCB1 (Homo sapiens) (UniProt P08183); assay: MDR1 (ABCB1) efflux transporter inhibition, cell-based (AID 377); settings: MDR1-expressing cells, fluorescent substrate accumulation slope; stronger effect = higher value; concentration not given here
ATP-dependent translocase ABCB1 (Homo sapiens), sequence (P08183 whole entry, looked up): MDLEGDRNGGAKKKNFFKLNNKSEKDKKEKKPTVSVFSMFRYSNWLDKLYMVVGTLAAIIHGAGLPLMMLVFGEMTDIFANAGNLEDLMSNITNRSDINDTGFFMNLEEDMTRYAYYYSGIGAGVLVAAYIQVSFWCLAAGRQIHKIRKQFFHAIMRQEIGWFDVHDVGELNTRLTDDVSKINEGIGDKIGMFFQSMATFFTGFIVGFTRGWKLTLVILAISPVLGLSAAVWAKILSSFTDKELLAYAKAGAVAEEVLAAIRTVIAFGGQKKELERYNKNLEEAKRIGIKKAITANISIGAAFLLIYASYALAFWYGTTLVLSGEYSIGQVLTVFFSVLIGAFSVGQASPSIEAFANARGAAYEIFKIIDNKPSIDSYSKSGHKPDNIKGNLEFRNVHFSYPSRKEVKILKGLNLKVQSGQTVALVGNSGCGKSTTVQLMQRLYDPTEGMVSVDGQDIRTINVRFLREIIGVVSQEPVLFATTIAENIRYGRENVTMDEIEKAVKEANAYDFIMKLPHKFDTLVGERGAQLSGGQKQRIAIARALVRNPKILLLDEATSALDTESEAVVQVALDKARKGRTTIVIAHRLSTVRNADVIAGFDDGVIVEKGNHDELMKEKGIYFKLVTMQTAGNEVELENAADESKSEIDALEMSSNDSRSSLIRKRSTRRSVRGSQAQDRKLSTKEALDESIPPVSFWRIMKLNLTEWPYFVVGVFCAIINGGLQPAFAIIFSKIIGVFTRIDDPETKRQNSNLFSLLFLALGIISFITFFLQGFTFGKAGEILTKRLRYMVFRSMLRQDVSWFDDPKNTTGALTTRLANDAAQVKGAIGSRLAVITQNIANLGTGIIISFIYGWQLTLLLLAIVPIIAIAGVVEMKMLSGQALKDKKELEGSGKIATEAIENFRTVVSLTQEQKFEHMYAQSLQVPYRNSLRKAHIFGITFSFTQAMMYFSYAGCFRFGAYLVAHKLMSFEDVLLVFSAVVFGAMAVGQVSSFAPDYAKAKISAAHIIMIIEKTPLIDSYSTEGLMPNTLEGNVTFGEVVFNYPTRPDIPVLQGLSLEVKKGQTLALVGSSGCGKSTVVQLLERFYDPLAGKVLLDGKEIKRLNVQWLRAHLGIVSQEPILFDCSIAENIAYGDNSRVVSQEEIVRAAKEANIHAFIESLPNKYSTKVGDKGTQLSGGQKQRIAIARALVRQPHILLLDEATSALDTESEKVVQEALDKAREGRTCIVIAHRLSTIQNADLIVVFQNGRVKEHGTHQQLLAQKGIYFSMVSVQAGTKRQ

SMILES | inhibition [1] [%] | fluorescence ratio (interference) [2] | fluorescence slope change [3]
NC(N)=NC(=O)c1nc(Cl)c(N2CCCCCC2)nc1N | -5 | 0.9 | 
COc1cc(S(C)=O)ccc1-c1nc2ncccc2[nH]1 (configuration not stated) |  |  | 5%
NC(=O)CC[C@H](N)C(=O)O | -3 | 1 | 
CN[C@H](CC(=O)O)C(=O)O | -2 | 1 | 
O=C1OC(=O)C2C3CCC(O3)C12 (configuration not stated) | -2 | 1 | 
NC(N)=NCCCCN=C(N)N | -3 | 1 | 59.6% (active)
COc1cc2c(cc1OC)-c1cc3ccc(OC)c(OC)c3c[n+]1CC2 |  |  | 29.3%
N[C@@H](Cc1cc(I)c(Oc2ccc(O)c(I)c2)c(I)c1)C(=O)O |  |  | 18.7%
Cc1cc(C(C)(C)CC(C)(C)C)ccc1OCCOCC[N+](C)(C)Cc1ccccc1 |  |  | 152% (active)
NCCCCC(=O)O | -1 | 0.9 | 
CN(C)CCOC(c1ccccc1)c1ccccc1 (tested in a mixture with another compound) |  |  | 130% (active)
Oc1cc(O)c2c(c1)O[C@H](c1ccc(O)c(O)c1)[C@@H](O)C2 | 0 | 1 | 16.4%
CC(C(=O)O)c1ccc(N2Cc3ccccc3C2=O)cc1 (configuration not stated) |  |  | 85.5% (active)
Cn1c(=O)c2[nH]c(C3CCCC3)nc2n(C)c1=O | -1 | 1 | 
CN(C)CCC(c1ccc(Br)cc1)c1ccccn1 (configuration not stated) | 0 | 0.9 | 54.4% (active)
COc1ccc([C@@H]2CC(=O)c3c(O)cc(O)cc3O2)cc1O |  |  | 5.5%
CC(C)Cn1c(=O)n(C)c(=O)c2[nH]cnc21 | -1 | 0.9 | 
CCCCN1CCCCC1C(=O)Nc1c(C)cccc1C (configuration not stated) |  |  | -6%
CC(C(=O)O)c1cccc(Oc2ccccc2)c1 (configuration not stated) |  |  | 22.2%
